The results in this text go back to PubChem BioAssay (Tox21).

Records with an inconclusive call do not appear. A structure can be active in one record and inactive in another. The source made the active and inactive calls. Calls follow the shape of the dose curve; as a rule, active = well fitted cell-killing curve with a large enough effect in the repeat runs; inconclusive = weak or mixed curves, or effect the other way; inactive = flat fitted curve, though single readings scatter.
% is scaled to controls: 0 for no effect and ±100 for the full control effect; potency is read from the fitted curve at half-maximal effect.

The experiment in a line: Nuclear factor erythroid 2-related factor 2/antioxidant responsive element (Nrf2/ARE) small molecule agonists: qHTS cell viability counter screen in human keratinocytes (AID 1919968). Also: nearly all actives have a fitted effect of over 55% in size. Conditions: KeratinoSens HaCaT ARE cells viability, CellTiter-Fluor, 24 h; series mostly up to 92.4 µM; activity change, negative = cytotoxicity: at the top concentration. Summed up: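 Seed 1,500 KeratinoSens cells per well, then incubate 5 h at 37 C/5% CO2. Add compounds in DMSO and incubate 23 h. Add CellTiter-Fluor, wait 1 h and read fluorescence.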
Background: In qHTS, concentration-response curves come from the screen itself.
Take `Cc1cc(CCC(=O)OCCOCCOCCOC(=O)CCc2cc(C)c(O)c(C(C)(C)C)c2)cc(C(C)(C)C)c1O`: the “activity change, negative = cytotoxicity” value is 0.802% (inactive).

Turning to `COCCCOc1ccnc(CS(=O)c2nc3ccccc3[nH]2)c1C` (centres undefined), the Potency entry was “inactive”.

With `CC(C)(c1ccc(O)cc1)c1ccc(O)cc1`, the “activity change, negative = cytotoxicity” value was -9.3% (inactive).

`C[Si](C)O[Si](C)(C)O[Si](C)(C)O[Si](C)C`: the “activity change, negative = cytotoxicity” value is 0.0552% (inactive).

With `C[C@H]1C[C@H](O)c2ccsc2S1(=O)=O`, the “activity change, negative = cytotoxicity” value is 1.31% [at 42.5 µM] (inactive).

Consider `CC1=CCC(C(C)(C)O)CC1` (centres undefined), for which the Potency entry was “inactive”.

Regarding `CCC(C)=O`, the “activity change, negative = cytotoxicity” value was 0.307% (inactive).

Turning to `N=c1nc(N2CCCCC2)cc(N)n1O`, the “activity change, negative = cytotoxicity” value is 5.71% [at 42.5 µM] (inactive).

As to `CC(C)CCCC(C)N` (centres undefined), the “activity change, negative = cytotoxicity” value is 2.93% [at 42.5 µM] (inactive).

For the compound `COc1ccc2c(c1)CCCC2=O`, the “activity change, negative = cytotoxicity” value was -0.575% [at 42.5 µM] (inactive).

Regarding `CC1=CCC(O)(C(C)C)CC1` (centres undefined), the “activity change, negative = cytotoxicity” value is 1.36% (inactive).

For the compound `CCCCCCCC(=O)[O-].CCCCCCCC(=O)[O-].[Zn+2]`, the “activity change, negative = cytotoxicity” value is -0.7% [at 42.5 µM] (inactive).

As to `Nc1nc(N)c2nc(-c3ccccc3)c(N)nc2n1`, the Potency entry is “inactive”.

As to `COC(=O)c1ccccc1C(=O)c1ccc(OCCN2CCCCC2)cc1`, the “activity change, negative = cytotoxicity” value is -0.63% [at 42.5 µM] (inactive).

With `c1coc(CNc2ncnc3nc[nH]c23)c1`, the “activity change, negative = cytotoxicity” value is 2.12% (inactive).

With `CC1=C(O)C(=O)C(C)O1` (centres undefined), the “activity change, negative = cytotoxicity” value was -6.62% (inactive).

Take `Cc1[nH]cnc1-c1ccc(Cl)cc1`: the “activity change, negative = cytotoxicity” value is 3.39% [at 42.5 µM] (inactive).

`C1CCCC1`: the “activity change, negative = cytotoxicity” value is -0.501% (inactive).

Regarding `CCCC(=O)CC`, the “activity change, negative = cytotoxicity” value is -4.94% (inactive).

For `Oc1ccc(Cl)cc1Sc1cc(Cl)ccc1O`, the Potency was 38.5 µM (active).

Regarding `CCOCOCC`, the “activity change, negative = cytotoxicity” value was -1.35% (inactive).

`CCCC1O[C@@H]2C[C@H]3[C@@H]4CCC5=CC(=O)C=C[C@]5(C)[C@H]4[C@@H](O)C[C@]3(C)[C@]2(C(=O)CO)O1` (some centres undefined): the “activity change, negative = cytotoxicity” value was -9.35% (inactive).

Consider `C1C[C@@H]2[C@H]3CC[C@H](C3)[C@@H]2C1`, for which the “activity change, negative = cytotoxicity” value was 0.765% (inactive).

With `CC(C)C(=O)c1ccccc1`, the “activity change, negative = cytotoxicity” value was 0.232% (inactive).

With `Cc1c(C)c2c(c(C)c1O)CCC(C)(COc1ccc(CC3SC(=O)NC3=O)cc1)O2` (centres undefined), the “activity change, negative = cytotoxicity” value was -19% [at 42.5 µM] (inactive).

Turning to `Cc1nc2ccccc2s1`, the “activity change, negative = cytotoxicity” value was 0.104% (inactive).

On to `COCCOCCOCCOCCOCCO`, for which the “activity change, negative = cytotoxicity” value is -0.811% (inactive).

For `O=C(O)c1cc(-c2ccccc2)nc2ccccc12`, the Potency result was “inactive”.

With `COc1cc(C(=S)N2CCOCC2)ccc1O`, the “activity change, negative = cytotoxicity” value is 0.759% [at 42.5 µM] (inactive).

Consider `O=C(O)CCCCCCCCCCCC(=O)O`, for which the Potency is 30.1 µM (active) and inactive.

Consider `O=S(=O)(O)c1cccc2ccccc12`, for which the “activity change, negative = cytotoxicity” value is -0.267% (inactive).

For the compound `COC(=O)CCCCC(=O)O`, the “activity change, negative = cytotoxicity” value was -0.569% (inactive).

As to `CN(CCOc1ccc(CC2SC(=O)NC2=O)cc1)c1ccccn1` (centres undefined), the Potency result is “inactive”.

`O=C(c1ccc(O)cc1O)c1ccc(O)cc1O`: the Potency entry is “inactive”.

Consider `O=C(CCNNC(=O)c1ccncc1)NCc1ccccc1`, for which the “activity change, negative = cytotoxicity” value is 2.87% [at 42.5 µM] (inactive).

Regarding `O=C(O)c1cc(O)c(O)c(O)c1`, the “activity change, negative = cytotoxicity” value is -21.9% (inactive).

In the case of `NCCc1ccc(O)c(O)c1`, the “activity change, negative = cytotoxicity” value was 5.55% [at 42.5 µM] (inactive).

Regarding `O=C(O)c1ccc(CO)o1`, the “activity change, negative = cytotoxicity” value is 3.5% (inactive).

As to `O=C(O)CSCC(=O)NC1CCSC1=O` (centres undefined), the “activity change, negative = cytotoxicity” value is 5.64% [at 42.5 µM] (inactive).
